Results as given in the supplement of paper PMC10127200.
Structures can show the parent of a compound that is named as a salt.

Tests used:
Assay in all cases: Euclidean distance of Cell Painting phenotypic profile (signed KS, 77 features) to DMSO centroid (dimensionless distance); 5 or 10 uM (library dependent); higher = stronger phenotypic change vs DMSO (phenoactivity)
Settings in all cases: 48 h
[1] = test system: 786-O
In short: (§1)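 Phenoactivity is defined as the Euclidean distance from a compound profile to the median vehicle profile. Each profile comprised 77 Harmony features, scored as signed Kolmogorov-Smirnov statistics versus same-plate vehicle wells, then plate-position corrected, correlation-weighted and replicate-averaged at the top dose. Five cancer lines and one healthy fibroblast line were exposed to library compounds for 48 h at 10 or 5 uM (0.1% DMSO final).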

[2] = test system: A549
In short: as §1

[3] = test system: DU145
In short: as §1

[4] = test system: FB
In short: as §1

[5] = test system: HEPG2
In short: as §1

[6] = test system: OVCAR4
In short: as §1

## COc1ccc(-c2cc(=O)c3c(OC)c(OC)c(OC)c(OC)c3o2)cc1 [Tangeretin]
[1]
  Euclidean distance: 0.981
[2]
  Euclidean distance: 1.05
[3]
  Euclidean distance: 1.17
[4]
  Euclidean distance: 0.742
[5]
  Euclidean distance: 0.656
[6]
  Euclidean distance: 1.06

## Cc1ccccc1OCC(O)CO (stereo not drawn) [Mephenesin]
[1]
  Euclidean distance: 0.824
[2]
  Euclidean distance: 0.804
[3]
  Euclidean distance: 0.895
[4]
  Euclidean distance: 1.13
[5]
  Euclidean distance: 0.549
[6]
  Euclidean distance: 1.86

## C/C(=C\C(=O)OCCCCCCCCC(=O)O)C[C@@H]1OC[C@H](C[C@@H]2O[C@H]2[C@@H](C)[C@H](C)O)[C@@H](O)[C@H]1O [Mupirocin calcium]
[1]
  Euclidean distance: 1.28
[2]
  Euclidean distance: 0.948
[3]
  Euclidean distance: 1.83
[4]
  Euclidean distance: 0.82
[5]
  Euclidean distance: 0.518
[6]
  Euclidean distance: 1.26

## CCCN[C@H]1CCc2nc(N)sc2C1 [Pramipexole dihydrochloride]
[1]
  Euclidean distance: 0.969
[2]
  Euclidean distance: 0.801
[3]
  Euclidean distance: 1.16
[4]
  Euclidean distance: 1.09
[5]
  Euclidean distance: 0.46
[6]
  Euclidean distance: 1.16

## COc1ccc(CCC(=O)Nc2nc3ccc(Cl)cc3s2)cc1OC
[1]
  Euclidean distance: 1.29
[2]
  Euclidean distance: 1.76
[3]
  Euclidean distance: 1.19
[4]
  Euclidean distance: 0.998
[5]
  Euclidean distance: 1.39
[6]
  Euclidean distance: 1.52

## CO[C@H]1C(=O)[C@]2(C)[C@@H](OC)C[C@H]3OC[C@@]3(OC(C)=O)[C@H]2[C@H](OC(=O)c2ccccc2)[C@]2(O)C[C@H](OC(=O)[C@H](O)[C@@H](NC(=O)OC(C)(C)C)c3ccccc3)C(C)=C1C2(C)C [Cabazitaxel]
[1]
  Euclidean distance: 3.68
[2]
  Euclidean distance: 3.16
[3]
  Euclidean distance: 3.88
[4]
  Euclidean distance: 2.6
[5]
  Euclidean distance: 1.97
[6]
  Euclidean distance: 2.5

## CC(C)CN(C[C@@H](OP(=O)(O)O)[C@H](Cc1ccccc1)NC(=O)O[C@H]1CCOC1)S(=O)(=O)c1ccc(N)cc1 [Fosamprenavir calcium salt]
[1]
  Euclidean distance: 1.44
[2]
  Euclidean distance: 0.901
[3]
  Euclidean distance: 1.21
[4]
  Euclidean distance: 0.737
[5]
  Euclidean distance: 0.527
[6]
  Euclidean distance: 1.41

## NCCS [2-Aminoethanethiol]
[1]
  Euclidean distance: 1.12
[2]
  Euclidean distance: 0.781
[3]
  Euclidean distance: 1.46
[4]
  Euclidean distance: 0.594
[5]
  Euclidean distance: 0.508
[6]
  Euclidean distance: 1.1

## O=C(O)c1cn(C2CC2)c2cc(N3CCNCC3)c(F)cc2c1=O [Ciprofloxacin hydrochloride hydrate]
[1]
  Euclidean distance: 1.39
[2]
  Euclidean distance: 0.835
[3]
  Euclidean distance: 0.784
[4]
  Euclidean distance: 1.29
[5]
  Euclidean distance: 0.735
[6]
  Euclidean distance: 1.87

## Nc1ccc2ncnc(NCCc3ccc(Oc4ccccc4)cc3)c2c1
[1]
  Euclidean distance: 1.67
[2]
  Euclidean distance: 1.95
[3]
  Euclidean distance: 1.06
[4]
  Euclidean distance: 1.68
[5]
  Euclidean distance: 3.12
[6]
  Euclidean distance: 0.755

## CCOC(=O)C1=C(C)NC(C)=C(C(=O)OC)C1c1cccc([N+](=O)[O-])c1 (stereo not drawn) [Nitrendipine]
[1]
  Euclidean distance: 1
[2]
  Euclidean distance: 0.871
[3]
  Euclidean distance: 0.908
[4]
  Euclidean distance: 1.33
[5]
  Euclidean distance: 0.709
[6]
  Euclidean distance: 0.934

## CC(C)N(CCCCOCC(=O)NS(C)(=O)=O)c1cnc(-c2ccccc2)c(-c2ccccc2)n1 [Selexipag]
[1]
  Euclidean distance: 0.931
[2]
  Euclidean distance: 1.04
[3]
  Euclidean distance: 0.729
[4]
  Euclidean distance: 1.31
[5]
  Euclidean distance: 0.663
[6]
  Euclidean distance: 1.65

## C/C(=C\c1ccc(C(=O)O)cc1)c1ccc2c(c1)C(C)(C)CCC2(C)C [TTNPB (Arotinoid Acid)]
[1]
  Euclidean distance: 0.687
[2]
  Euclidean distance: 1.39
[3]
  Euclidean distance: 1.07
[4]
  Euclidean distance: 2.49
[5]
  Euclidean distance: 1.61
[6]
  Euclidean distance: 1.35

## CC(C)(S)[C@@H](N)C(=O)O [Penicillamine]
[1]
  Euclidean distance: 1.02
[2]
  Euclidean distance: 1.29
[3]
  Euclidean distance: 0.756
[4]
  Euclidean distance: 1.13
[5]
  Euclidean distance: 1.02
[6]
  Euclidean distance: 1.22

## CN(C)CCC=C1c2ccccc2CCc2ccccc21 [Amitriptyline HCl]
[1]
  Euclidean distance: 1.34
[2]
  Euclidean distance: 1.54
[3]
  Euclidean distance: 1.54
[4]
  Euclidean distance: 1.52
[5]
  Euclidean distance: 1.48
[6]
  Euclidean distance: 1.99

## NC[C@H]1O[C@H](O[C@H]2[C@H](O)[C@@H](O[C@H]3O[C@H](CO)[C@@H](O)[C@H](N)[C@H]3O)[C@H](N)C[C@@H]2N)[C@H](O)[C@@H](O)[C@@H]1O [Kanamycin sulfate]
[1]
  Euclidean distance: 1.57
[2]
  Euclidean distance: 0.801
[3]
  Euclidean distance: 1.16
[4]
  Euclidean distance: 0.974
[5]
  Euclidean distance: 2.18
[6]
  Euclidean distance: 1.35

## COc1cccc(-c2cc(=O)c3ccccc3o2)c1N
[1]
  Euclidean distance: 1.16
[2]
  Euclidean distance: 1.4
[3]
  Euclidean distance: 0.841
[4]
  Euclidean distance: 0.911
[5]
  Euclidean distance: 1.94
[6]
  Euclidean distance: 0.844

## CN1CCN2c3ncccc3Cc3ccccc3C2C1 (stereo not drawn) [Mirtazapine]
[1]
  Euclidean distance: 0.981
[2]
  Euclidean distance: 0.95
[3]
  Euclidean distance: 0.897
[4]
  Euclidean distance: 0.869
[5]
  Euclidean distance: 0.332
[6]
  Euclidean distance: 1.12

## NC(=O)c1cnccn1 [Pyrazinamide]
[1]
  Euclidean distance: 1.07
[2]
  Euclidean distance: 1.35
[3]
  Euclidean distance: 0.786
[4]
  Euclidean distance: 1.14
[5]
  Euclidean distance: 1.95
[6]
  Euclidean distance: 1.13

## COc1cc(/C=C/C(=O)O)ccc1O [Ferulic Acid]
[1]
  Euclidean distance: 0.857
[2]
  Euclidean distance: 0.966
[3]
  Euclidean distance: 0.806
[4]
  Euclidean distance: 0.925
[5]
  Euclidean distance: 0.541
[6]
  Euclidean distance: 1.73

## CCc1cc(C(N)=S)ccn1 [Ethionamide]
[1]
  Euclidean distance: 1.19
[2]
  Euclidean distance: 0.608
[3]
  Euclidean distance: 1.03
[4]
  Euclidean distance: 0.853
[5]
  Euclidean distance: 2.13
[6]
  Euclidean distance: 1.4

## CN(C)C(=O)c1cc2cnc(Nc3ccc(N4CCNCC4)cn3)nc2n1C1CCCC1
[1]
  Euclidean distance: 2.35
[2]
  Euclidean distance: 1.67
[3]
  Euclidean distance: 1.46
[4]
  Euclidean distance: 3.9
[5]
  Euclidean distance: 1.9
[6]
  Euclidean distance: 1.81

## CC(=O)O[C@@]12CO[C@@H]1C[C@H](O)[C@@]1(C)C(=O)[C@H](O)C3=C(C)[C@@H](OC(=O)[C@H](O)[C@@H](NC(=O)OC(C)(C)C)c4ccccc4)C[C@@](O)([C@@H](OC(=O)c4ccccc4)[C@H]21)C3(C)C [Docetaxel]
[1]
  Euclidean distance: 3.54
[2]
  Euclidean distance: 2.71
[3]
  Euclidean distance: 3.65
[4]
  Euclidean distance: 2.64
[5]
  Euclidean distance: 2.16
[6]
  Euclidean distance: 2.64
